Test results published in PubChem BioAssay (Tox21).
“And” between values parts separate entries of the source, which are not always exact repeats. Identical values can stand only once. Records with an inconclusive call do not appear. A call without a number means that no potency is given here. A number with no mark means an inactive call. The source made the active and inactive calls. The call rests on the fitted dose curve; in most records, active means well fitted inhibition curve with a large enough effect in the signal ratio in the repeat runs (not every such curve was filed as active); inconclusive means weak or mixed curves, or effect the other way; inactive means no such curve, though single readings can be large or run the other way; the % refers to the signal ratio.

biological target: Glucocorticoid receptor (Homo sapiens) (UniProt P04150); experiment: qHTS assay to identify small molecule antagonists of the glucocorticoid receptor (GR) signaling pathway (AID 720692); details: GR-bla HeLa, beta-lactamase FRET ratio, dexamethasone-stimulated, 18 h; series mostly up to 58.5 µM; activity change, negative = inhibition: at the top concentration
Sequence (P04150 whole entry, looked up): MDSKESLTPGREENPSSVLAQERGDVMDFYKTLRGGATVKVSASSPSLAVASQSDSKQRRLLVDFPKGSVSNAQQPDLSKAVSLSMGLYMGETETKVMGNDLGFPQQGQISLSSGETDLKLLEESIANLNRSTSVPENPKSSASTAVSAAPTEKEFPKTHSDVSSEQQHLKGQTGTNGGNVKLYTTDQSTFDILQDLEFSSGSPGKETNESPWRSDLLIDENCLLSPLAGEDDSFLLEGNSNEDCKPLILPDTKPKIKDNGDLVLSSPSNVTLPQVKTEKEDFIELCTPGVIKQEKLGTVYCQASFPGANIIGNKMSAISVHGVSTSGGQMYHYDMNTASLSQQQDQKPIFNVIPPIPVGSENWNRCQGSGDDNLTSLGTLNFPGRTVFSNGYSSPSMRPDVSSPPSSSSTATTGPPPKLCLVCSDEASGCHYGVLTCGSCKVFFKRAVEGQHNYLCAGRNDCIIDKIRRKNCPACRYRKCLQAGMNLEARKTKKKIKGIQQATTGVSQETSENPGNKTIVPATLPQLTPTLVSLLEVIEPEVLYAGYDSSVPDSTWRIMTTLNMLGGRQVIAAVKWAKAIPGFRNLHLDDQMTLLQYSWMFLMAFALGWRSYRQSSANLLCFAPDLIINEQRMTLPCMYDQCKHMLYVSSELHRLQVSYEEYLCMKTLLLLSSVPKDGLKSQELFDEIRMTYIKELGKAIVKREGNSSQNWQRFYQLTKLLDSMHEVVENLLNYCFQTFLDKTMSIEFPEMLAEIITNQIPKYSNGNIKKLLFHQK
Description: U.S. Tox21 Program National Center for Advancing Translational Sciences [NCATS] NIH Chemical Genomics Center [NCGC] U.S. Environmental Protection Agency [EPA] National Institutes of Environmental Health Sciences [NIEHS] National Toxicology Program [NTP] U.S. Food and Drug Administration [FDA] Tox21 Assay Overview: The Glucocorticoid receptor (GR) is one of the members of the nuclear receptor family of ligand-dependent transcription factors. GR plays a critical role in carbohydrate, protein and lipid metabolisms and programmed cell death. CellSensor GR-bla HeLa cell line (Invitrogen) contains a beta-lactamase reporter gene under the control of the glucocorticoid response element stably integrated into HeLa cells, a cervical cancer cell line that expresses glucocorticoid receptor. The activation of the reporter gene under culture conditions can be detected by fluorescence intensity. This cell line has been used to screen the Tox21 10K compound library and to identify the compounds that inhibit the GR signaling.
Tox21 Assay Protocol Summary: The GR-bla HeLa cells were dispensed at 1500 cells/5 ul/well in 1536-well black wall/clear bottom plates using a Multidrop Combi (ThermoFisher Scientific, Waltham, MA) dispenser. After the assay plates were incubated at a 37 C/5% CO2 incubator for 4 hours, 23 nL of compounds dissolved in DMSO, positive controls or DMSO only was transferred to the assay plate by a pintool station (Kalypsys, San Diego, CA), followed by addition of 1 uL of dexamethasone (5 nM, final concentration in the well). The plates were incubated at 37 C for 18 hours. After 1 uL of LiveBLAzerTM B/G FRET substrate was added using a Flying Reagent Dispenser (Aurora Discovery, San Diego, CA), the plates were incubated at room temperature for 2 hours, and fluorescence intensity was measured by an Envision plate reader (PerkinElmer, Shelton, CT).
Potency means the concentration at half of the fitted maximal effect.

SMILES | Potency | activity change, negative = inhibition
COS(C)(=O)=O | inactive | –
COc1cc(Cc2cnc(N)nc2N)cc(OC)c1OC | – | -4.04%
CCc1cccc(C)c1N | – | 0.851%
C=C(C)C(=O)OCCOCCOCCOC(=O)C(=C)C | inactive | –
CCN(CC)CCCC(C)Nc1ccnc2cc(Cl)ccc12 (stereo not given) | inactive | –
CCCCCCCCC/C=C/CC1CC(=O)OC1=O (stereo not given) | 49 µM (active) | –
CCCCCC/C(C=O)=C\c1ccccc1 | – | -6.25% [at 78.9 µM]
Cc1ccc(S(N)(=O)=O)cc1 | inactive | –
OCCOCCOCCO | inactive | –
NNc1nncc2ccccc12 | inactive | –
OCC(CO)(CBr)CBr | inactive | –
Fc1ccc(Br)cc1 | – | 5.53% [at 78.9 µM]
O=C(O)c1ccc2c(c1)C(=O)OC2=O | – | 3.74%
Cc1ccc(N(C)C)cc1 | inactive | –
CCCCCC1=CCCC1=O | – | -14.7%
O=[N+]([O-])c1ccc(/C=C/c2ccc([N+](=O)[O-])cc2S(=O)(=O)O)c(S(=O)(=O)O)c1 | – | -11.9%
CCCCC(CC)CO (stereo not given) | inactive | –
Oc1cccc2ccccc12 | – | 0.994% [at 78.9 µM]
CN(C)CCCN | inactive | –
CN(C)CCC(c1ccc(Cl)cc1)c1ccccn1 (stereo not given) | inactive | –

SMILES | Potency | activity change, negative = inhibition
O=C(O)CC(C(=O)O)C(CC(=O)O)C(=O)O (stereo not given) | inactive | –
CN(C)CCOCCN(C)C | – | 5.85%
O=C(O)CCCC[C@@H]1SC[C@@H]2NC(=O)N[C@@H]21 | – | -0.55%
CC[C@H](C)C(=O)O[C@H]1C[C@@H](C)C=C2C=C[C@H](C)[C@H](CC[C@@H]3C[C@@H](O)CC(=O)O3)[C@H]21 | 21.3 µM (active) | –
c1c[nH]cn1 | inactive | –
CCCCC(CC)COC(=O)CS (stereo not given) | – | -11.4%
CC1CCC2CC1C2(C)C (stereo not given) | inactive | –
CCCCC(CC)COC(=O)C(C#N)=C(c1ccccc1)c1ccccc1 (stereo not given) | – | -7.95%
CCCCCCOCCO | inactive | –
CC1=CC(=O)NS(=O)(=O)O1 | inactive | –
O=P(OC(CCl)CCl)(OC(CCl)CCl)OC(CCl)CCl | 21.8 µM (active) and 30.9 µM (active) | –
Nc1ccccc1[N+](=O)[O-] | – | 0.511%
O=S1(=O)CC=CC1 | inactive | –
Cc1cnc(C(=O)NCCc2ccc(S(=O)(=O)NC(=O)NC3CCCCC3)cc2)cn1 | inactive | –
COCCCOc1ccnc(CS(=O)c2nc3ccccc3[nH]2)c1C (stereo not given) | – | -1.36%
c1ccc(OCCOc2ccccc2)cc1 | – | 17.3%
O=C(O)CCCCCCCCCCC(=O)O | inactive | –
CCC(O)OCCCOC (stereo not given) | inactive | –
CC1=C(C)S(=O)(=O)CCS1(=O)=O | inactive | –
CCN(CC)c1ccc(C(=O)c2ccccc2C(=O)O)c(O)c1 | inactive | –
